# In PubChem BioAssay (Tox21):
# Inconclusive results are not listed. A call without a number means that no potency is given here. Active and inactive are the calls of the source. Unless noted, calls follow the shape of the dose curve; as a rule, active = well fitted curve in the direction sought with a large enough effect in the repeat runs; inconclusive = weak or mixed curves; inactive = no such curve, though single readings can be large; an effect the other way counts as inactive or inconclusive.
# Biological target: Nuclear receptor subfamily 1 group I member 3 (Homo sapiens) (UniProt Q14994)
# Sequence (Q14994 whole entry, looked up): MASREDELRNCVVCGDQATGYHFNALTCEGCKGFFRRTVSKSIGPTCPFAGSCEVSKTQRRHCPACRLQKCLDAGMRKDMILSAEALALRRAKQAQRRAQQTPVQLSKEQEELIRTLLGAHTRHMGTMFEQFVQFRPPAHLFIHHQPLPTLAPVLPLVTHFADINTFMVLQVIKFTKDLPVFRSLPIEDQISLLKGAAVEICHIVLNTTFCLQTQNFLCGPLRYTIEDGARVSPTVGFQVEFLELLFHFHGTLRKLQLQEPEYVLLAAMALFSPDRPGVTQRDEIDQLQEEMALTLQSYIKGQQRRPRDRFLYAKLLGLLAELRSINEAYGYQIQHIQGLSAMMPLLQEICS
# Test: qHTS assay to identify small molecule antagonists of the constitutive androstane receptor (CAR) signaling pathway (AID 1224838);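 also: HepG2 cells stably expressing hCAR with CYP2B6 luciferase reporter stimulated by CITCO; nearly all actives have a fitted effect of over 40% in size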
# Details: HepG2-CYP2B6-hCAR luciferase, CITCO-stimulated, 24 h; series mostly up to 92.4 µM
# Method in brief: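 Quantitative HTS in double-stable HepG2-CYP2B6-hCAR cells. After 4 h plating, cells get compound (15 concentrations) and CITCO at 50 nM final, incubate 24 h at 37 C, then ONE-Glo luminescence is read.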
# Potency is read from the fitted curve at half-maximal effect.
row,Structure (SMILES),Potency
1,C=C/C(C)=C/C/C=C(\C)CCC=C(C)C,inactive
2,c1ccc(C[n+]2cccc3ccccc32)cc1,inactive
3,c1csc(SSc2cccs2)c1,43.3 µM (active)
4,O=C=Nc1ccc(Cl)c(Cl)c1,inactive
5,CC(CN(C)C)C(C)(O)Cc1ccc(Cl)cc1 (stereo not drawn),inactive
6,Nc1ncnc2c1ncn2[C@H]1CC[C@@H](CO)O1,inactive
7,CCC=CC#N,inactive
8,CS(=O)(=O)c1ccc(-c2cn3ccccc3n2)cc1,inactive
9,CC1CC(C)C(=O)C1=O (stereo not drawn),inactive
10,CCCCCCCCCI,inactive
11,N#CCc1ccc(Cl)cc1Cl,inactive
12,COc1ccc(OC(=O)N(CC(=O)O)Cc2ccc(OCCc3nc(-c4ccccc4)oc3C)cc2)cc1,inactive
13,CN1C(C(=O)Nc2ccccn2)=C(O)c2sccc2S1(=O)=O,inactive
14,CCCCN1CCCC1C(=O)Nc1c(C)cc(C)cc1C (stereo not drawn),inactive
15,NC(=O)c1ccncc1,inactive
16,COC(=O)c1nc(Cl)c(Cl)nc1N,2.98 µM (active)
17,O=c1[nH]ncc2ccccc12,inactive
18,O=C(OCC(O)CO)c1ccccc1Nc1ccnc2cc(Cl)ccc12 (stereo not drawn),inactive
19,CC(C)COCC(CN(Cc1ccccc1)c1ccccc1)N1CCCC1 (stereo not drawn),18.8 µM (active)
20,C=CC(C)(CCC=C(C)C)OC(=O)CC(C)C (stereo not drawn),inactive
21,CC(C)C(O)(c1ccc(OC(F)(F)F)cc1)c1cncnc1 (stereo not drawn),inactive
22,CC(C)C=O,inactive
23,COC(=O)CCS,inactive
24,Cc1ccc(CO)cc1,inactive
25,C=C(C)C(=O)OCCOCCOC(=O)C(=C)C,inactive
26,Cc1ccco1,inactive
27,CC(C)=CCC1C(=O)N(c2ccccc2)N(c2ccccc2)C1=O,inactive
28,CCCCC(CC)CN (stereo not drawn),inactive
29,CC1=C(Br)C(=O)C(Br)=C/C1=C(/c1ccccc1S(=O)(=O)O)c1cc(Br)c(O)c(Br)c1C,18.6 µM (active)

# Biological target: Nuclear receptor subfamily 1 group I member 3 (Homo sapiens) (UniProt Q14994)
# Test: qHTS assay to identify small molecule agonists of the constitutive androstane receptor (CAR) signaling pathway (AID 1224839); also: nearly all actives have a fitted effect of over 15% in size
# Details: HepG2 hCAR CYP2B6-luciferase, agonist mode, 24 h; series mostly up to 92.4 µM
# Method in brief: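 Stable hCAR/CYP2B6-2.2kb HepG2 line in DMEM with 10% FBS; compounds (15 concentrations) and 0.75 uM PK11195 final, 24 h at 37 C/5% CO2, then ONE-Glo luminescence after 30 min.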
row,Structure (SMILES),Potency
1,C=C/C(C)=C/C/C=C(\C)CCC=C(C)C,inactive
2,c1ccc(C[n+]2cccc3ccccc32)cc1,inactive
3,c1csc(SSc2cccs2)c1,inactive
4,O=C=Nc1ccc(Cl)c(Cl)c1,inactive
5,CC(CN(C)C)C(C)(O)Cc1ccc(Cl)cc1 (stereo not drawn),inactive
6,Brc1cc2ccccc2c2ccccc12,17.4 µM (active)
7,Nc1ncnc2c1ncn2[C@H]1CC[C@@H](CO)O1,inactive
8,Cc1cccc(O)c1N,inactive
9,CCC=CC#N,inactive
10,CS(=O)(=O)c1ccc(-c2cn3ccccc3n2)cc1,2.11 µM (active)
11,CC1CC(C)C(=O)C1=O (stereo not drawn),inactive
12,CCCCCCCCCI,inactive
13,N#CCc1ccc(Cl)cc1Cl,inactive
14,COc1ccc(OC(=O)N(CC(=O)O)Cc2ccc(OCCc3nc(-c4ccccc4)oc3C)cc2)cc1,inactive
15,CN1C(C(=O)Nc2ccccn2)=C(O)c2sccc2S1(=O)=O,inactive
16,CCCCN1CCCC1C(=O)Nc1c(C)cc(C)cc1C (stereo not drawn),29.8 µM (active)

row,Structure (SMILES),Potency
1,NC(=O)c1ccncc1,inactive
2,COC(=O)c1nc(Cl)c(Cl)nc1N,inactive
3,O=c1[nH]ncc2ccccc12,inactive
4,O=C(OCC(O)CO)c1ccccc1Nc1ccnc2cc(Cl)ccc12 (stereo not drawn),inactive
5,CC(C)COCC(CN(Cc1ccccc1)c1ccccc1)N1CCCC1 (stereo not drawn),inactive
6,C=CC(C)(CCC=C(C)C)OC(=O)CC(C)C (stereo not drawn),inactive
7,CC(C)C(O)(c1ccc(OC(F)(F)F)cc1)c1cncnc1 (stereo not drawn),inactive
8,CC(C)C=O,inactive
9,COC(=O)CCS,inactive
10,Cc1ccc(CO)cc1,inactive
11,C=C(C)C(=O)OCCOCCOC(=O)C(=C)C,inactive
12,Cc1ccco1,inactive
13,CC(C)=CCC1C(=O)N(c2ccccc2)N(c2ccccc2)C1=O,inactive
14,CCCCC(CC)CN (stereo not drawn),inactive
15,CC1=C(Br)C(=O)C(Br)=C/C1=C(/c1ccccc1S(=O)(=O)O)c1cc(Br)c(O)c(Br)c1C,inactive

# Test system: not listed separately
# Test: qHTS assay to identify small molecule antagonists of the estrogen related receptor signaling pathway with the pleiotropic PPARgamma coactivator (PGC) from Tox21 10K library - cell viability counter screen (AID 1224840; active = well fitted cell-killing curve with a large enough effect in the repeat runs, not every such curve was filed as active; also: nearly all actives have a fitted effect of over 40% in size)
# Details: PGC/ERR reporter cells viability, CellTiter-Fluor, 17.5 h; series mostly up to 92.4 µM
# Method in brief: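 Compounds in DMSO, alongside positive and negative controls, were pinned onto PGC/ERR cells (2,000 per well). Exposure lasted 17.5 hours at 37 C, followed by a 30-minute CellTiter-Fluor incubation and fluorescence reading.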
row,Structure (SMILES),Potency
1,C=C/C(C)=C/C/C=C(\C)CCC=C(C)C,inactive
2,Cc1cscn1,inactive
3,c1ccc(C[n+]2cccc3ccccc32)cc1,inactive
4,C[C@@H](O)[C@H]1C(=O)N2C(C(=O)O)=C([C@H]3CCCO3)S[C@H]12,inactive
5,O=C=Nc1ccc(Cl)c(Cl)c1,inactive
6,CC(CN(C)C)C(C)(O)Cc1ccc(Cl)cc1 (stereo not drawn),inactive
7,Nc1ncnc2c1ncn2[C@H]1CC[C@@H](CO)O1,inactive
8,Cc1cccc(O)c1N,inactive
9,CCC=CC#N,inactive
10,CS(=O)(=O)c1ccc(-c2cn3ccccc3n2)cc1,inactive
11,CC1CC(C)C(=O)C1=O (stereo not drawn),inactive
12,CCCCCCCCCI,inactive
13,N#CCc1ccc(Cl)cc1Cl,inactive
14,COc1ccc(OC(=O)N(CC(=O)O)Cc2ccc(OCCc3nc(-c4ccccc4)oc3C)cc2)cc1,inactive
15,CN1C(C(=O)Nc2ccccn2)=C(O)c2sccc2S1(=O)=O,inactive
16,CC1(C)S[C@@H]2[C@H](NC(=O)C(c3ccccc3)S(=O)(=O)O)C(=O)N2[C@H]1C(=O)O (stereo partly drawn),inactive
17,CCCCCC[C@@H](O)C/C=C\CCCCCCCC(=O)OCC(O)CO (stereo partly drawn),inactive
18,Nc1ccc(N=Nc2ccccc2)c(N)c1,26.7 µM (active)
19,CCCCN1CCCC1C(=O)Nc1c(C)cc(C)cc1C (stereo not drawn),inactive

row,Structure (SMILES),Potency
1,NC(=O)c1ccncc1,inactive
2,COC(=O)c1nc(Cl)c(Cl)nc1N,1.68 µM (active)
3,O=c1[nH]ncc2ccccc12,inactive
4,O=C(OCC(O)CO)c1ccccc1Nc1ccnc2cc(Cl)ccc12 (stereo not drawn),inactive
5,CC(C)COCC(CN(Cc1ccccc1)c1ccccc1)N1CCCC1 (stereo not drawn),29.8 µM (active)
6,C=CC(C)(CCC=C(C)C)OC(=O)CC(C)C (stereo not drawn),inactive
7,CC(C)C(O)(c1ccc(OC(F)(F)F)cc1)c1cncnc1 (stereo not drawn),inactive
8,CCOC(=O)c1ccc(C#Cc2ccc3c(c2)C(C)(C)CCS3)nc1,inactive
9,CO[C@]1(NC(=O)CSC(F)F)C(=O)N2C(C(=O)O)=C(CSc3nnnn3CCO)CO[C@H]21,inactive
10,CC(C)C=O,inactive
11,O=C1C(=O)c2ccccc2C(O)=C1C1CCC(c2ccc(Cl)cc2)CC1 (stereo not drawn),inactive
12,CCCCCCCCCCC(=O)O,inactive
13,COC(=O)CCS,inactive
14,Cc1ccc(CO)cc1,inactive
15,C=C(C)C(=O)OCCOCCOC(=O)C(=C)C,inactive
16,Cc1ccco1,inactive
17,CC(C)=CCC1C(=O)N(c2ccccc2)N(c2ccccc2)C1=O,inactive
18,CCCCC(CC)CN (stereo not drawn),inactive
19,CC1=C(Br)C(=O)C(Br)=C/C1=C(/c1ccccc1S(=O)(=O)O)c1cc(Br)c(O)c(Br)c1C,18.6 µM (active)
